According to the supplement of paper PMC6555819:

What was measured:
Test in all cases: PBM binding z-score (relative to random genomic background probes); higher = stronger binding; sequences stand for … in GC…GCGATTGACAGCGTAGAATGAAGG
[1] = tested on: FXR:RXRa (NR concentration 270 nM, RXRa partner concentration 90 nM)
How it was run: (§1)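 Ligand-free nuclear receptor dimers were bound for 1 h to custom Agilent 4×180K protein-binding microarrays. Detection used antibodies against each partner (one per run). Binding z-scores rest on regression-normalized fluorescence, with random background probes as the reference.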

[2] = tested on: LXRa:RXRa (NR concentration 270 nM, RXRa partner concentration 90 nM)
How it was run: as §1

[3] = tested on: LXRa homodimer (NR concentration 270 nM)
How it was run: as §1

[4] = tested on: LXRb:RXRa (NR concentration 270 nM, RXRa partner concentration 90 nM)
How it was run: as §1

[5] = tested on: LXRb homodimer (NR concentration 270 nM)
How it was run: as §1

[6] = tested on: PPARa:RXRa (NR concentration 270 nM, RXRa partner concentration 90 nM)
How it was run: as §1

[7] = tested on: PPARg:RXRa (NR concentration 180 nM, RXRa partner concentration 90 nM)
How it was run: as §1

[8] = tested on: PPARg:RXRa 270nM:90nM, anti-RXR (NR concentration 270 nM, RXRa partner concentration 90 nM)
How it was run: as §1

[9] = tested on: PPARg:RXRa 30nM:10nM, anti-RXR (NR concentration 30 nM, RXRa partner concentration 10 nM)
How it was run: as §1

[10] = tested on: PPARg:RXRa 90nM:30nM, anti-RXR (NR concentration 90 nM, RXRa partner concentration 30 nM)
How it was run: as §1

[11] = tested on: PPARg:RXRa DBDmut IVT, anti-RXR (DBD mutation: RXRa K156A/R161A, NR concentration 270 nM, RXRa partner concentration 90 nM)
How it was run: as §1

[12] = tested on: PPARg:RXRa IVT, anti-PPARg (NR concentration 270 nM, RXRa partner concentration 90 nM)
How it was run: as §1

[13] = tested on: PPARg DBDmut:RXRa IVT, anti-PPARg (DBD mutation: PPARg1 K132A/R137A, NR concentration 270 nM, RXRa partner concentration 90 nM)
How it was run: as §1

[14] = tested on: PPARg DBDmut IVT, anti-PPARg (DBD mutation: PPARg1 K132A/R137A, NR concentration 270 nM)
How it was run: as §1

[15] = tested on: PPARg homodimer (NR concentration 180 nM)
How it was run: as §1

[16] = tested on: PXR:RXRa (NR concentration 270 nM, RXRa partner concentration 90 nM)
How it was run: as §1

[17] = tested on: PXR homodimer (NR concentration 270 nM)
How it was run: as §1

[18] = tested on: RARa:RXR (NR concentration 270 nM, RXRa partner concentration 90 nM)
How it was run: as §1

[19] = tested on: RARa homodimer (NR concentration 270 nM)
How it was run: as §1

[20] = tested on: RARb:RXRa (NR concentration 270 nM, RXRa partner concentration 90 nM)
How it was run: as §1

Row | Sequence | PBM binding z-score [1] | PBM binding z-score [2] | PBM binding z-score [3] | PBM binding z-score [4] | PBM binding z-score [5] | PBM binding z-score [6] | PBM binding z-score [7] | PBM binding z-score [8] | PBM binding z-score [9] | PBM binding z-score [10] | PBM binding z-score [11] | PBM binding z-score [12] | PBM binding z-score [13] | PBM binding z-score [14] | PBM binding z-score [15] | PBM binding z-score [16] | PBM binding z-score [17] | PBM binding z-score [18] | PBM binding z-score [19] | PBM binding z-score [20]
1 | CGTCAAAGTTCAAGGTAACGTGACAGAAAGCAGC | 5.87 | 5.39 | 2.53 | 3.27 | 0.738 | 4.34 | 4.02 | 4.9 | 2.23 | 3.9 | 0.641 | 2.15 | 0.0239 | 0.308 | 2.16 | 4.21 | 2.13 | 3.56 | 1.05 | 5.08
2 | CCTATTAGTTGACCATAACGGCAACCGAAGCTCG | 0.455 | 0.697 | 0.909 | 0.584 | 0.966 | 0.199 | 0.702 | 0.486 | 0.219 | 0.318 | 0.934 | 0.243 | 0.836 | 1.13 | 2.08 | 0.499 | 1.25 | 0.72 | 2.49 | 0.584
3 | GCTGACGGGTCAAAGGTTATAGCATGAATAGAAT | 7.43 | 5.45 | 0.433 | 5.53 | -0.231 | 6.99 | 9.41 | 8.11 | 7.21 | 8.55 | 1.23 | 4.56 | 0.893 | 0.679 | 3.42 | 5.8 | 0.288 | 8.03 | 0.75 | 4.63
4 | ATACCAAAGTGATCGTGAGGTCGTTGATACTAAC | 1.23 | 0.707 | 0.848 | 0.923 | -0.182 | 0.935 | 0.235 | 0.258 | 0.0966 | -0.173 | -0.498 | 0.345 | 0.693 | 0.857 | 0.565 | 1.86 | 1.59 | 1.59 | 0.386 | 0.514
5 | TCTGGGAGGACACGAAAGGTCAGAGCTCGACATC | 3.35 | 4.18 | 3.31 | 3.11 | 0.345 | 3.51 | 1.49 | 2.81 | 1.88 | 2.34 | 1.27 | 1.89 | 0.0227 | -0.425 | 2.76 | 4.23 | 0.802 | 4.77 | 1.17 | 4.34
6 | CCTTACGGGTCCAGGTTATAGCACGGGTGGTACG | -0.118 | -0.304 | -0.277 | -0.566 | -1.29 | -0.292 | 0.168 | -0.847 | -0.404 | -0.604 | -1.08 | -0.342 | -0.7 | -1.74 | -0.0235 | -0.402 | -0.186 | -0.536 | 0.162 | 0.245
7 | CAAACTAGGTCAAGAGGTAAAAGTCCGCTTCCCG | 4.11 | 3.15 | 0.451 | 2.2 | 0.356 | 5.2 | 8.8 | 7.58 | 5.87 | 7.82 | 8.5 | 8.39 | 6.02 | 5.32 | 3.74 | 1.92 | 0.28 | 3.43 | 0.988 | 4.19
8 | CATACAGGGTCAGCTAGGCCCGAGTAGGGACGGC | 4.65 | 3 | -0.329 | 1.95 | 0.134 | 4.15 | 2.95 | 2.99 | 0.725 | 1.72 | 0.974 | 2.05 | 0.221 | 0.342 | 1.66 | 2.1 | -0.596 | 3.11 | 0.256 | 4.08
9 | ACAGACAGGTGATGTAGGTAACTCAGGCTATCAT | -0.0766 | -0.183 | -0.0278 | -0.28 | -0.53 | 0.633 | 0.673 | -0.0404 | -0.31 | -0.171 | 1.26 | 2.15 | 0.582 | 0.742 | -0.119 | -0.31 | 0.148 | -0.0493 | 0.492 | 0.149
10 | AGAATGAGGTTGTACGTAGATCAGGGAAGAAAGT | -0.0554 | 0.156 | 0.00374 | 0.364 | 0.0497 | 0.574 | 0.188 | 0.124 | 0.21 | 0.207 | -0.0167 | 0.566 | 0.8 | 0.199 | 0.226 | 0.252 | 0.629 | 0.411 | 0.476 | 0.142
11 | CCTACTGGGCCACGCAAGGTCATTGATTCAGTGA | 2.92 | 3.83 | 2.79 | 2.39 | -0.438 | 3.32 | 2.94 | 3.26 | 1.18 | 2.34 | 5.58 | 5.36 | 0.0336 | 0.776 | 2.02 | 4.51 | 1.84 | 3.48 | 0.546 | 2.81
12 | CAAACTAGTTCAAAGGTCAAAGTCGAGCCAACCA | 7.5 | 6.94 | 5.57 | 6.5 | 2.97 | 7.02 | 11 | 9.72 | 11.8 | 11.7 | 3.06 | 5.87 | 1.03 | 1.34 | 6.05 | 6.85 | 3.08 | 8.58 | 3.93 | 5.27
13 | AGCCAAAGTTCACTAGGTAACGTAAGATTCAGCT | 4.84 | 4.92 | 2.67 | 2.81 | 0.629 | 4.51 | 5.95 | 5.78 | 3.24 | 5.12 | 2.5 | 4.42 | 0.974 | 0.266 | 2.28 | 3.96 | 2.4 | 2.78 | 0.158 | 4.68
